Laboratory results from paper PMC4552634, “A New Set of Chemical Starting Points with Plasmodium falciparum Transmission-Blocking Potential for Antimalarial Drug Discovery” (PLoS ONE, 2015).
Out of some 13,000 compounds screened, about 3,200 (25%) showed an effect of 50% or more. Some of the results follow.

System: P. falciparum stage V gametocytes
Set-up: BacTiter-Glo ATP luminescence viability of purified stage V gametocytes in 384-well plates, per cent inhibition versus DMSO
Conditions: 48 h, 5 µM; inhibitor

Row | Compound | % Inhibition
1 | CN1CCN(CCCN(Cc2cccc(-c3ccc(CNCc4ccc5c(c4)OCO5)cc3)c2)C(=O)CCC2CCCC2)CC1 [TCMDC-140557] | 65.31%
2 | CCc1nnc2sc(-c3cccc(NC(=O)c4ccc(OC)c(Cl)c4)c3)nn12 [TCMDC-125049] | -8.625%
3 | CC(=O)N1N=C(c2cccs2)Sc2c1nc(-c1ccc(Cl)cc1)n2C(C)=O [TCMDC-124898] | 78.97%
4 | NC1=NC2(CCCCC2)N(OCCCOc2cccc3ccccc23)C(N)=N1 [TCMDC-131649] | 49.63%
5 | COc1ccc2nccc([C@@H](O)CN3CCC(NCc4cnc5snnc5c4)C(F)C3)c2c1 (stereo partly drawn) [TCMDC-141752] | 25.48%
6 | Cc1c(C(=O)NC2CCC(CN3CCC(c4c[nH]c5ccccc45)CC3)CC2)cnn1-c1c(Cl)cc(Cl)cc1Cl (stereo not shown) [TCMDC-140357] | 8.343%
7 | CCN(CC)CCCC(C)Nc1cc(C=Cc2ccccc2Cl)nc2cc(Cl)ccc12 (stereo not shown) [TCMDC-124294] | 59.52%
8 | O=C(Cc1ccc(NC(=O)c2ccc(O)c(-c3cccc([N+](=O)[O-])c3)c2)cc1)NCCN1CCCCC1 [TCMDC-140797] | 2.849%
9 | CCN1CCN(c2cc(C)c3cc(NC(=O)c4ccc(Br)o4)ccc3n2)CC1 [TCMDC-123600] | 1.193%
10 | CC(C)N(Cc1ccc(-c2ccc(C(F)(F)F)cc2)cc1)C(=O)Cn1c(CCc2cccc(F)c2F)cc(=O)c2ccc(CCCN3CCCCC3)cc21 [TCMDC-141581] | 119.6%
11 | Fc1cc(CN2CCCC2)ccc1OCCCN1CCN(c2cccc(Cl)c2Cl)CC1 [TCMDC-137001] | 7.626%
12 | CCOC(=O)c1ccc(NC(=O)N[C@@H](Cc2ccccc2)C(=O)NC2CCN(Cc3ccc(O)c(OC)c3)C2)cc1 (stereo partly shown) [TCMDC-140503] | -11.63%
13 | CN1CCN(CCCN(Cc2cccc(-c3cccc(CNCc4ccc5c(c4)OCO5)c3)c2)C(=O)CCC2CCCC2)CC1 [TCMDC-140556] | 67.58%
14 | O=C(Nc1cccc(CN2CCCN(Cc3ccc4c(c3)OCO4)CC2)c1)c1ccc2ccccc2c1 [TCMDC-141852] | -18.83%
15 | Cc1ccc2c(c1)C1(CC(=O)N(CCc3scnc3C)C1=O)C(=O)N2Cc1ccccc1 (stereo not drawn) [TCMDC-136702] | 3.881%
16 | CC(C)CC(NC(=O)c1cccc(OCCN2CCOCC2)c1)C(=O)NC(/C=N/NC(=O)c1ccccc1)CCc1ccccc1 (stereo not shown) [TCMDC-135464] | 15.6%
17 | CC[C@H](NC(=O)c1c(CN2CCC(N3CCCCC3)CC2)c(-c2ccccc2)nc2c(Cl)c(O)ccc12)c1ccccc1 [TCMDC-140367] | 17.06%
18 | CN(C)CCNCc1cccc(-c2ccc3c(Nc4cc(O)c(Cl)cc4F)ccnc3c2)c1 [TCMDC-138413] | 57.17%
19 | CC(C)(C)[C@@H](Nc1ccc(C#N)c2ccccc12)C(=O)NC1(Cc2ccc(O)c(Br)c2)CCCC1 [TCMDC-136784] | 27.12%
20 | COc1cc(Cc2cnc(N)nc2N)cc(OCCCCC#N)c1OC [TCMDC-138035] | -14.37%
21 | CCCCc1ccc(-c2c(N)nc(N)nc2CC)cc1 [TCMDC-138064] | -26.34%
22 | CCc1cn2c3c(cc(C(=O)N[C@@H](Cc4cc(F)cc(F)c4)[C@H](O)CNC4CCOCC4)cc13)N(C)S(=O)(=O)CC2 [TCMDC-135797] | 26.1%
23 | COc1cccc(-c2cc(C(=O)Nc3cc(Oc4ccc(O)cc4)cc([N+](=O)[O-])c3)on2)c1 [TCMDC-125290] | -10.41%

Row | Compound | % Inhibition
24 | FC(F)(F)c1ccc(Nc2nnnc3ccccc23)cc1 [TCMDC-125603] | 38.58%
25 | CC(C)(CNC(=O)[C@@H]1CCCN(CCOc2ccc(F)c(F)c2)C1)c1nc(-c2ccc(Cl)c(O)c2)c(-c2ccncc2)[nH]1 [TCMDC-141137] | 11.15%
26 | CC(=O)c1ccccc1C(=O)N1CCOc2ccc(C(O)C(c3ccccc3)c3ccccc3)cc2C1 (stereo not shown) [TCMDC-124667] | -12.26%
27 | Clc1cccc(CNc2nc(NCCc3cnc[nH]3)nc(NC3CCCCC3)n2)c1 [TCMDC-139735] | 0.07512%
28 | CCCc1cc(Cc2cnc(N)nc2N)cc(CCC)c1OCCCCC(=O)OCC [TCMDC-137294] | 0.6782%
29 | Cc1cc(OCCCN2CCC(NS(=O)(=O)c3cccc(Br)c3)CC2)c2ccccc2n1 [TCMDC-136279] | -49.51%
30 | Cc1c(C(=O)C2CC2CN2CCC(N3CCCC3)CC2)sc2ccccc12 (stereo not shown) [TCMDC-132577] | 31.52%
31 | NC(=O)COc1c(C2CCN(CCN3CCC(CNC(=O)c4ccc(-c5ccc(C(F)(F)F)cc5)cc4)CC3)CC2)ccc2c1CCCC2 [TCMDC-134308] | 93.17%
32 | COc1cc2nc(NCCCO)nc(Nc3ccc(Oc4ccccc4)cc3)c2cc1OC [TCMDC-138255] | 110.2%
33 | COc1ccc(N2C(=O)c3c(c4ccccc4n3C)C2c2ccccc2O)cc1 (stereo not shown) [TCMDC-124403] | -39.6%
34 | N#Cc1ccc(N2CCN(Cc3cccc(-c4ccc(-c5nc6ccccc6[nH]5)cc4)c3)CC2)nc1.O=C(O)C(F)(F)F [TCMDC-133937] | 5.421%
35 | O=C(CCC1CCCCC1)NCCNc1cccc2ccccc12 [TCMDC-124017] | 107.9%
36 | COc1cccc(Nc2nccc(NCC(O)c3ccc(C(F)(F)F)cc3)n2)c1 (stereo not shown) [TCMDC-136594] | -17.97%
37 | N#Cc1ccc(N[C@@H](CC2CCCCC2)C(=O)N[C@@H]2CCCc3ccccc32)c2ccccc12 [TCMDC-136633] | 13.98%
38 | NC(N)=NC(=O)Nc1cc(Br)c(Cl)c(C(F)(F)F)c1 [TCMDC-137513] | -25.86%
39 | COCC(=O)Nc1nc2ccccc2[nH]1 [TCMDC-125535] | -0.9845%
40 | CCCC(C)NC[C@@H](O)[C@H](Cc1ccccc1)NC(=O)c1cc(NCC)cc(N2CCCCS2(=O)=O)c1 (stereo partly drawn) [TCMDC-135226] | 61.06%
41 | Cc1noc(C)c1-c1ccc2c(Nc3ccc(C(F)(F)F)cc3)c(C(N)=O)cnc2c1.Cl [TCMDC-136019] | 23.08%
42 | CC(C)(CN)c1cc(-c2ccc(Cl)c(O)c2)c(-c2ccncc2)o1 [TCMDC-141334] | -68.46%
43 | O=[N+]([O-])c1cccc(CNC2CCN(Cc3ccc(-c4ccccc4)cc3)CC2)c1 [TCMDC-141203] | 57.53%
44 | O=C(/C=C/c1ccc(Cl)c(Cl)c1)N1CCC(CN2CCC(c3c[nH]c4ccc(O)cc34)CC2)CC1 [TCMDC-139786] | 94.36%
45 | CN1CCc2ccc(NC(=O)Nc3cccc([N+](=O)[O-])c3)cc2C1 [TCMDC-139120] | -5.165%
46 | Cc1cc(N[C@@H](Cc2ccccc2)C(=O)NCCOc2ccccc2)nc(Nc2ccccc2)n1 [TCMDC-134735] | 6.483%

Row | Compound | % Inhibition
47 | COCCOc1cccc(CN2CCC(c3cc4nc(C)cc(C(F)(F)F)n4n3)C2)c1 (stereo not drawn) [TCMDC-134506] | -5.307%
48 | CS(=O)(=O)c1ccc(CNCc2ccc(-c3cccc(-c4nc5ccccc5[nH]4)c3)cc2)cc1.O=C(O)C(F)(F)F [TCMDC-132557] | -11.29%
49 | COc1ccc2nccc([C@@H](O)CN3CCC(NC(=O)c4cc5cccnc5[nH]4)CC3)c2c1 [TCMDC-140768] | 6.193%
50 | CN1CCN(CC(=O)Nc2ccc(-c3ccc(-c4nc5ccccc5[nH]4)s3)cc2)CC1 [TCMDC-136971] | -13.63%
51 | Cc1cccc2[nH]c(-c3ccc(-c4ccc(CN5CCCCC5)cc4)cc3)nc12 [TCMDC-133901] | -1.455%
52 | COCCN1CCC(CN(C)CC(C)(C)c2nc(-c3ccc(Cl)c(O)c3)c(-c3ccncc3)[nH]2)CC1 [TCMDC-140899] | -71.13%
53 | CN1C(=CC(=O)NC(=O)c2ccccc2)C(C)(C)c2ccccc21 [TCMDC-136649] | 14.63%
54 | CCc1cc([C@H]2O[C@@H](n3cnc4c(NCC(c5ccccc5)c5ccccc5)nc(NCCNc5ccccn5)nc43)[C@H](O)[C@@H]2O)on1 [TCMDC-138085] | 3.442%
55 | Cc1nnsc1C(=O)Nc1ccc(-c2cccc(-c3nc4ccc(C(F)(F)F)cc4[nH]3)c2)cc1 [TCMDC-137085] | 34.28%
56 | COc1ccc(NC(=O)/C=C/c2ccc(-c3ccccc3)cc2)cc1N1CCN(C)CC1 [TCMDC-138979] | -7.206%
57 | O=C(/C=C/c1cccs1)NCC(NCCCNc1cc(=O)c2ccccc2[nH]1)c1cc(Br)cc(Br)c1 (stereo not shown) [TCMDC-140318] | -18.64%
58 | N#Cc1cncc(-c2nc3c(N4CCC(N5CCCC5)CC4)cccc3n2CCNCc2ccccc2)c1 [TCMDC-133547] | 94.76%
59 | O=C(Nc1ccccc1Cc1ccccc1)c1ccccc1C(F)(F)F [TCMDC-123550] | 54.56%
60 | O=C(CSc1nn(-c2ccccc2)c(=S)s1)c1c[nH]c2ccccc12 [TCMDC-124894] | 95.1%
61 | Cc1[nH]c(C)c(-c2ccc(-c3ccc(OC(F)(F)F)cc3)nc2)c(=O)c1Cl [TCMDC-135677] | 60.39%
62 | CCCC(CNCc1ccc(Cl)c(C(F)(F)F)c1)CNc1nc2ccncc2[nH]1 (stereo not shown) [TCMDC-141057] | 56.14%
63 | CN1CCC(N(Cc2ccc(-c3ccc(C(F)(F)F)cc3)cc2)C(=O)Cn2c(SCc3cccc(F)c3F)cc(=O)c3c2CCC3)CC1 [TCMDC-141319] | 92.96%
64 | CC(C)CCN1CCCN(Cc2ccc(C(=O)Nc3ccc(Cl)cc3)cc2)CC1 [TCMDC-136413] | 0.3374%
65 | O=C(/C=C/c1ccc(Cl)c(Cl)c1)N1CCC(NCc2c[nH]c3ccccc23)CC1 [TCMDC-134197] | -0.4755%
66 | N#Cc1ccc(N2CCN(Cc3cccc(-c4ccc(-c5nc6cc(C(F)(F)F)ccc6[nH]5)cc4)c3)CC2)nc1.O=C(O)C(F)(F)F [TCMDC-133112] | -19.5%
67 | CN1CCC(N2CCN(Cc3ccc(-c4ccc(-c5nc6ccccc6[nH]5)s4)cc3)CC2)CC1 [TCMDC-133851] | 67.23%
